CSC inhib = cancer stem cell viability inhibitors, primary screen, luminescence; inhibition, % at 7.5 µM; 300,000 compounds, 1.1% hits; AID 2717, 2010; cancer stem cell-like cells viability; in the data active = inhibition above about 75%; tested in HMLE shEcad cells
Shn3 3UTR inh = reduction of Shn3 3'UTR firefly luciferase signal, primary screen, Schnurri-3 inhibitor project, cell-based, Clone20 osteoblasts, set 2. inhibition, % at 12.5 µM. AID 588674, 2011. 360,000 compounds, 0.52% hits. Clone20 osteoblast Shn3 3'UTR firefly luciferase, 24 h;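 active = mean inhibition of at least 75% with every replicate also reaching 75%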
PfHsp90 set2 = growth inhibition of PfHsp90-expressing yeast, primary screen, antimalarial PfHsp90 inhibitor project, S. cerevisiae, BacTiter-Glo luminescence, single point, set 2; BacTiter-Glo ATP, 48 h; yeast lacking PDR1 and PDR3 efflux regulators; inhibition, % at 9.4 µM; 310,000 compounds, 0.32% hits; AID 504621, 2011;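 active = every replicate shows inhibition above about 80%, whatever the replicate mean, limit read from the data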
Calb FLC = C. albicans growth inhibition with fluconazole, primary screen, CaCi-2 strain, Alamar Blue fluorescence. C. albicans CaCi-2 (fluconazole-resistant clinical isolate) + fluconazole, 48 h. growth inhibition, % (test concentration not listed). 300,000 compounds, 0.57% hits;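 active = growth inhibition above about 58% in most replicates, limit read from the data, passing the limit was not always enough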;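 also: all wells also contain fluconazole at 8 µg/ml as a sub-toxic cotreatment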
Beta apoptosis = inhibitors of cytokine-induced beta cell apoptosis, primary screen, luminescence; protection from apoptosis, % (test concentration not listed); INS-1E cytokine-induced death, ATP luminescence, 48 h; percent of positive-control rescue, neutral wells zero; AID 435005, 2010; 300,000 compounds, 0.8% hits;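 active = Every replicate reaches about 75%, or at least half do and their mean reaches it too, limit read from the data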;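 also: higher means more ATP so stronger rescue from cytokine killing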
Of the large screens only hits and unclear results are named; the others gave an inactive call. Compounds with a hit are over-represented: about 2.2% of the library has one in this group of screens.

COc1ccc([N+](=O)[O-])cc1NS(=O)(=O)c1ccc(Cl)c(C(=O)Nc2sc3c(c2C#N)CCCCC3)c1	none (no result: Shn3 3UTR inh, PfHsp90 set2)
COc1ccc(Cl)c(Cn2c(NCc3ccco3)nc3c2c(=O)n(C)c(=O)n3C)c1	Beta apoptosis 77.8 (no result: Calb FLC)
CC(CC(=O)Nc1ncc([N+](=O)[O-])s1)c1ccccc1 (configuration not stated)	Calb FLC 92.2 (no result: PfHsp90 set2)
O=C1C=CC(=O)N1N(c1ccccc1)c1ccccc1	PfHsp90 set2 96
Cc1ccccc1NC(=S)Nc1cccc2cnccc12	Beta apoptosis 129
COc1cc(NC(=O)c2ccc(C(C)(C)C)cc2)c(OC)cc1NC(=O)CN1CCCCC1	none
O=C1C=CC(=O)N1c1ccc2c(c1)Cc1cc(F)ccc1-2	PfHsp90 set2 116 (no result: CSC inhib, Calb FLC, Beta apoptosis)
Cc1cc(C)nc(N2CCCC(C(=O)NNC(=O)c3ccncc3)C2)n1 (configuration not stated)	none
O=C(NCc1ccccc1)C1=C[C@H](c2csc3ccccc23)C[C@H](OCc2ccc(CO)cc2)O1	none (no result: PfHsp90 set2)
CCOc1ccc(-c2c[n+]3c(n2-c2ccccc2)CCCCC3)cc1	Shn3 3UTR inh 91, Calb FLC inconclusive, Beta apoptosis 98
O=c1[nH]c2nc(Br)[nH]c(=O)c2[nH]1	none (no result: CSC inhib, PfHsp90 set2, Calb FLC, Beta apoptosis)
O=C(Nc1nc2ccc(S(=O)(=O)N3CCCCC3)cc2s1)c1ccncc1	Calb FLC 103
CN1/C(=C/c2cccc[n+]2CCO)Sc2ccccc21	none
CC(C)NC(=O)N(C)C[C@H]1Oc2c(cccc2N(C)C)C(=O)N([C@H](C)CO)C[C@@H]1C	none (no result: CSC inhib, Calb FLC)
CCc1ccc2c(c1)CCCN2C(=O)c1ccccc1C(=O)O	Shn3 3UTR inh 87.6 (no result: CSC inhib)
CCc1nnc(NC(=O)c2ccc(S(=O)(=O)N(C)Cc3ccccc3)cc2)o1	none
Cc1ccc(C(C)C)c(OCc2ccc(C(=O)N/N=C/c3ccc(O)c(O)c3)cc2)c1	CSC inhib 108.6
CCc1cc(C(=O)NC2CCCc3c2cnn3-c2cccc(C)c2C)n(C)n1 (configuration not stated)	Calb FLC 91, Beta apoptosis 99 (no result: Shn3 3UTR inh, PfHsp90 set2)
CC(=O)Nc1nc(C)c(-c2csc(Nc3cccc(C(C)=O)c3)n2)s1	Shn3 3UTR inh 86
COc1ccc(-n2c(-c3ccc(Br)cc3)c[n+]3c2SC(C)C3)cc1 (configuration not stated)	Calb FLC 88 (no result: CSC inhib, Beta apoptosis)
CCN(c1ccccc1)S(=O)(=O)c1ccc(OC)c(NC(=O)c2cc(Cl)ccn2)c1	none (no result: CSC inhib, PfHsp90 set2, Calb FLC, Beta apoptosis)
Cc1nc2ccccc2cc1OCc1ccccc1	Calb FLC 107
COc1ccc(C)cc1NC(=O)CSc1nnc2ccc(-c3ccncc3)nn12	none (no result: PfHsp90 set2)
Cc1ccc(NC(=O)C(=O)c2ccc(C)cc2)cc1	none
COc1ccc2c(c1)c1ccc3c(c1n2C)C(=O)C=CC3=O	Shn3 3UTR inh 96.2 (no result: CSC inhib, Calb FLC, Beta apoptosis)
COC(=O)CNC(=O)c1ccc(F)cc1	none (no result: PfHsp90 set2)
CC1(C)CC2CC(C)(CN2C(=O)c2cc(-c3ccc(O)cc3)on2)C1 (configuration not stated)	CSC inhib 86.5
O=C(CCS(=O)(=O)c1cccc2nsnc12)N1CCN(C(=O)c2ccco2)CC1	Calb FLC 56.6 (no result: CSC inhib, PfHsp90 set2)
COc1ccc(N2CCN(C(=O)C3CCCN3S(=O)(=O)c3cccc4nsnc34)CC2)cc1 (configuration not stated)	none
Cc1noc2ncnc(Sc3ccc(Br)cc3)c12	Calb FLC 108.3
COc1ccc(-n2nnnc2S(=O)(=O)CC(=O)N2CCCCC2)cc1	Shn3 3UTR inh 92 (no result: Calb FLC)
COc1cccc(N2CCN(Cc3nc4ccccc4c(=O)[nH]3)CC2)c1	none (no result: Beta apoptosis)
CC1(c2nc3ccccc3[nH]2)CCC(=O)N1C1CC1 (configuration not stated)	none (no result: CSC inhib, PfHsp90 set2, Calb FLC, Beta apoptosis)
CCOc1ccc(-c2nnc(NC(=O)c3ccc(OCC(C)C)c(OC)c3)o2)cc1	CSC inhib 103.1, Calb FLC inconclusive
CCOC(=O)c1c(C)[nH]c(C(=O)OCC(=O)c2ccc3c(c2)NC(=O)CO3)c1C	none (no result: Beta apoptosis)
O=[N+]([O-])c1cccc2ccc(/C=C/c3ccc(C(F)(F)F)cc3)nc12	CSC inhib 77.8
CCc1cc(-c2n[nH]c(C)c2Oc2ccc(C(C)C)cc2)c(O)cc1O	CSC inhib 113 (no result: PfHsp90 set2)
CCCC(=O)Nc1ccccc1NC(=O)c1ccc(OC)cc1	none
CS(=O)(=O)c1ccc(C(=O)OCc2nnc(-c3ccc(Cl)cc3)o2)cc1[N+](=O)[O-]	none (no result: PfHsp90 set2)
Cc1cccc(Cn2c(O)c(N=NC(=S)Nc3ccccc3F)c3ccccc32)c1	Calb FLC 114
Cc1cc(=O)c(C(=O)c2ccccc2)c(C)o1	none (no result: Beta apoptosis)
COC(=O)c1sccc1OCc1cccc(OC)c1	none
O=C(Nc1cccc(Cl)c1)c1cccc(Oc2ccc([N+](=O)[O-])cc2Cl)c1	none (no result: PfHsp90 set2)
Cc1ccc(OCCCC(=O)Nc2nc3ccccc3[nH]2)cc1	Calb FLC 110.4 (no result: CSC inhib)
C/C(=N\NC(N)=S)c1ccc2c(c1)OCCO2	none
O=C([C@H]1O[C@@H](n2ccc(=O)[nH]c2=O)[C@H](O)[C@@H]1O)N1CCN(c2ccc(Cl)cn2)CC1	none (no result: CSC inhib, PfHsp90 set2, Calb FLC, Beta apoptosis)
COC(=O)CSc1nnc2n(-c3ccc(OC)cc3)c(=O)c3c4c(sc3n12)CCCCC4	none
Cc1ccc(C2=CSC3=NNC4(CCCCC4)NN23)cc1	Calb FLC 111
O=C(CNC(=O)c1ccc(S(=O)(=O)N2CCCC2)cc1)N/N=C/c1ccccc1Cl	none
O=C(Nc1nnc([C@H]2C[C@H](O)[C@@H](CO)O2)s1)Nc1ccccc1Oc1ccccc1	none (no result: CSC inhib, PfHsp90 set2, Calb FLC, Beta apoptosis)
Cc1cc(Nc2ccccc2)nc(-c2ccccc2O)n1	CSC inhib 80.3
COc1ccc(NS(=O)(=O)c2ccc(N3CCOCC3)c(N)c2)cc1	Beta apoptosis 76 (no result: Calb FLC)
Cc1ccccc1-n1cc(CNC(=O)CCc2nnc(CCc3ccccc3)o2)cn1	none
CN(c1ccc(OCC(=O)Nc2nc3ccccc3s2)cc1)S(=O)(=O)c1ccccc1	none
c1ccc(CCNc2ncnc3sccc23)nc1	none (no result: PfHsp90 set2)
COc1cccc(/C=C/c2nc(C#N)c(NCC(C)C)o2)c1	CSC inhib 128

Screening data from PubChem BioAssay.
